PubChem BioAssay
Calls of active or inactive are those of the source.

Tests used:
[1] = system: Plasmodium falciparum Sir2 (PF13_0152, Sir2A); assay: Plasmodium falciparum Sir2A binding compounds – biochemical, small-molecule microarray, 635 nm fluorescence, primary screen (AID 1098); settings: fluorescence 635 nm, higher = more signal;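 note: score merges spot fluorescence intensity with its signal-to-noise ratio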
[2] = probe aDKK1 binding to arrayed compounds – biochemical, biotinylated probe, 635/667 nm fluorescence, primary screen (AID 1099); settings: small-molecule microarray, higher = more signal;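 note: score merges 667nm spot fluorescence with signal to noise across triplicate slides; reference of the scale not given here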
[3] = probe aCHRDL2 binding to arrayed compounds – biochemical, biotinylated probe, 635/667 nm fluorescence, primary screen (AID 1100); settings: small-molecule microarray, higher = more signal
[4] = change in splice reporter luminescence, either direction, cell-based, HEK293, spliceosome inhibition project, primary screen (AID 1101); settings: HEK293 splicing luciferase reporter, 24 h, higher = more signal, called active from +8 up or from −8 down;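 note: HEK293 cells carrying a splicing-competent luciferase reporter gene; test concentration not given here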
[5] = molecular target: Fibroblast growth factor 10 (Homo sapiens) (UniProt O15520); assay: compounds binding fibroblast growth factor 10 – biochemical, small-molecule microarray, 635 nm fluorescence, primary screen (AID 1102); settings: FGF10 binding, fluorescence 635 nm, higher = more signal
[6] = system: glycogen synthase kinase-3 (GSK3A per assay name; protocol says GSK3B); assay: compounds binding glycogen synthase kinase-3 – biochemical, small-molecule microarray, 635 nm fluorescence, GSK3A, primary screen (AID 1103); settings: fluorescence 635 nm, higher = more signal; note: the record names both GSK3A and GSK3B
[7] = molecular target: Epidermal growth factor receptor (Homo sapiens) (UniProt P00533); assay: compounds binding epidermal growth factor receptor – biochemical, small-molecule microarray, 635 nm fluorescence, primary screen (AID 1104); settings: EGFR binding, higher = more signal;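 note: score merges 667 nm emission intensity with spot signal to noise over triplicate slides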
[8] = molecular target: Follistatin-related protein 3 (Homo sapiens) (UniProt O95633); assay: compounds binding follistatin-related protein 3 – biochemical, small-molecule microarray, 635 nm fluorescence, primary screen (AID 1105); settings: FSTL3 binding, higher = more signal;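 note: score merges emission near 667 nm and signal to noise per printed spot across three slides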
[9] = molecular target: Dickkopf-related protein 1 (Homo sapiens) (UniProt O94907); assay: small molecules binding DKK1 protein – biochemical, small-molecule microarray, 635 nm fluorescence scan, primary screen (AID 1106); settings: higher = more signal;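 note: score merges emission near 667 nm with signal to noise over three replicate slides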
[10] = system: Inhibin beta A chain (activin A); assay: small molecules binding activin A – biochemical, small-molecule microarray, 635 nm fluorescence scan, primary screen (AID 1107); settings: INHBA, higher = more signal;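 note: mouse activin A protein probed at 4.33 µg/mL on printed slides; score merges bound-protein fluorescence near 667 nm with spot signal-to-noise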

Sequence of Fibroblast growth factor 10 (Homo sapiens) (O15520 whole entry, looked up): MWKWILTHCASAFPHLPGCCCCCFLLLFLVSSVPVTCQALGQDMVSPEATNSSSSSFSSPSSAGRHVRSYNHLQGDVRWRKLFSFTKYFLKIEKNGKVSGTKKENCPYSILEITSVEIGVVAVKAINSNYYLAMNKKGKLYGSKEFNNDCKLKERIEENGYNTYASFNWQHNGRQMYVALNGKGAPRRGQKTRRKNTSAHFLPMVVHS
Sequence of Dickkopf-related protein 1 (Homo sapiens) (O94907 whole entry, looked up): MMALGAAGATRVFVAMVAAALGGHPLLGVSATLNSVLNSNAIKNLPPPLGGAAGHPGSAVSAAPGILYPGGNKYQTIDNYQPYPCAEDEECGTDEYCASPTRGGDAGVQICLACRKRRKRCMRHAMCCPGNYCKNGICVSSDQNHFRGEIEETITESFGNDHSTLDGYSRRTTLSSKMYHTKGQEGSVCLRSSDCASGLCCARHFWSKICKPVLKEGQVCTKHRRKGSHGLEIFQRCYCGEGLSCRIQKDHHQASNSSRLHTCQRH
Sequence of Epidermal growth factor receptor (Homo sapiens) (P00533 whole entry, looked up): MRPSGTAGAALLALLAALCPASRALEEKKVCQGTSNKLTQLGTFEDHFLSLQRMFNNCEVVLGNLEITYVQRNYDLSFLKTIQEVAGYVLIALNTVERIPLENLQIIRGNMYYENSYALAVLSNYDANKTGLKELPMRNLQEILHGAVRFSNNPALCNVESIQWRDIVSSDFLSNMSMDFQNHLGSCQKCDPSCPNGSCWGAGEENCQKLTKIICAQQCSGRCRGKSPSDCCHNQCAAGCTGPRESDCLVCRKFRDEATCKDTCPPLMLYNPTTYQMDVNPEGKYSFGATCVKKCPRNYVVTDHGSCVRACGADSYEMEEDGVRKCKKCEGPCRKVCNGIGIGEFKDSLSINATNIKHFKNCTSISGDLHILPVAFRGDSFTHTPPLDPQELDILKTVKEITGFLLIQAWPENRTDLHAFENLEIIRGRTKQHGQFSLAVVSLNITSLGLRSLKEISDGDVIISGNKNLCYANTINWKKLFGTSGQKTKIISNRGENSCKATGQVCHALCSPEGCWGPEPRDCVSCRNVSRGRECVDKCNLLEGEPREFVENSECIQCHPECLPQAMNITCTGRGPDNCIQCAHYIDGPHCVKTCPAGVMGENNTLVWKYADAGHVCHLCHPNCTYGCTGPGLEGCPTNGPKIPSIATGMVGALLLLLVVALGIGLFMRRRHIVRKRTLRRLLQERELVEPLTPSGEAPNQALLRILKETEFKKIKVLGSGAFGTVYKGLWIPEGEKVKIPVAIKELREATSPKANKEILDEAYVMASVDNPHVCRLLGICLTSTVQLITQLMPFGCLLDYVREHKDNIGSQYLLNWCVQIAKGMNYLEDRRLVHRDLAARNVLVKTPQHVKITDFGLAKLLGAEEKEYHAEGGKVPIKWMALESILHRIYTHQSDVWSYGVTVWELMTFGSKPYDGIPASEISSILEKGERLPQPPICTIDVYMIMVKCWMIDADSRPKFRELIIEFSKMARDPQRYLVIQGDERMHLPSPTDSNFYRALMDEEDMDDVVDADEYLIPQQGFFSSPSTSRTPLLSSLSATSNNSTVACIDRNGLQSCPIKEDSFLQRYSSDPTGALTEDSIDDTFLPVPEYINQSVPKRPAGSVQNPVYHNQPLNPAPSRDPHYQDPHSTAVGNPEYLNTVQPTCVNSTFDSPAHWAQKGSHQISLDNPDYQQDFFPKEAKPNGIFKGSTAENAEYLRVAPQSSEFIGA
Sequence of Follistatin-related protein 3 (Homo sapiens) (O95633 whole entry, looked up): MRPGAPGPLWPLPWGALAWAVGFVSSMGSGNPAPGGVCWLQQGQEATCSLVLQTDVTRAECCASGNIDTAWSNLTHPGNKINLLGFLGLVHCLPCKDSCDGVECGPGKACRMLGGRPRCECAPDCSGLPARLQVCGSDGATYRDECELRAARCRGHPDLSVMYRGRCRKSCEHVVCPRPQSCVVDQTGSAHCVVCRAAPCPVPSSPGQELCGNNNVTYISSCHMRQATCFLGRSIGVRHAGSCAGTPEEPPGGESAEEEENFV

## CC1CC/C=C\[C@H]2OC34C=CCN(CCN5CCOCC5)C(=O)[C@H]3N(CCCCCCO)C(=O)[C@@H]4C2C(=O)O1 (stereo not given in full)
[1]
  composite z-score: 0.195
[2]
  composite z-score: -0.301
[3]
  composite z-score: 0.0746
[4]
  z-score: 0.433 (inactive)
[5]
  composite z-score: -0.721
[6]
  composite z-score: -0.993
[7]
  composite z-score: -1
[8]
  composite z-score: -0.704
[9]
  composite z-score: -0.355
[10]
  composite z-score: 0.516

## C[C@@H](OCc1ccccc1)C1NC(=O)[C@@]23C(=O)N[C@@H](Cc4ccccc4)C2[C@H](C)[C@@]2(C)O[C@H]2C3/C=C/C/C=C\CNC(=O)[C@H](Cc2ccccc2)NC1=O (stereo not given in full)
[1]
  composite z-score: 0.21
[2]
  composite z-score: -0.288
[3]
  composite z-score: -0.743
[4]
  z-score: -0.708 (inactive)
[5]
  composite z-score: 1.35
[6]
  composite z-score: 0.297
[7]
  composite z-score: 0.12
[8]
  composite z-score: 0.869
[9]
  composite z-score: 0.443
[10]
  composite z-score: 1.08

## CCOC(=O)C[C@H]1[C@H](OC(=O)c2ccc(-c3ccccc3)cc2)[C@@H](NC(=O)c2ccc3ccccc3c2)c2cc(OCCCO)ccc2N1C(=O)c1ccccc1
[1]
  composite z-score: 0.34
[2]
  composite z-score: -0.393
[3]
  composite z-score: 0.211
[4]
  z-score: 0.173 (inactive)
[5]
  composite z-score: 1.28
[6]
  composite z-score: 0.972
[7]
  composite z-score: 0.514
[8]
  composite z-score: 0.341
[9]
  composite z-score: -0.149
[10]
  composite z-score: -0.121

## CCCC[C@@H]1C[C@H]1[C@@H](NC(=O)Cc1ccccc1)c1ccc(Cl)cc1
[1]
  composite z-score: 0.906
[2]
  composite z-score: 1.22
[3]
  composite z-score: 1.45
[4]
  z-score: -0.0981 (inactive)
[5]
  composite z-score: 0.592
[6]
  composite z-score: 0.937
[7]
  composite z-score: 0.0572
[8]
  composite z-score: 0.868
[9]
  composite z-score: -0.946
[10]
  composite z-score: 0.674

## COc1ccc(C#Cc2ccc3c(c2)[C@]2(C(=O)N3)[C@H](c3ccc(OCCO)cc3)N3[C@H](c4ccccc4)[C@H](c4ccccc4)OC(=O)[C@H]3[C@@H]2C(=O)O)cc1
[1]
  composite z-score: 0.955
[2]
  composite z-score: 0.606
[3]
  composite z-score: 0.176
[4]
  z-score: -1.35 (inactive)
[5]
  composite z-score: 1.42
[6]
  composite z-score: 1.22
[7]
  composite z-score: 0.398
[8]
  composite z-score: 1.44
[9]
  composite z-score: 0.183
[10]
  composite z-score: 0.751

## C=CCNC(=O)[C@H]1[C@@H]2C(=O)O[C@@H](c3ccccc3)[C@@H](c3ccccc3)N2[C@@H](c2ccc(O)cc2)[C@]12C(=O)Nc1ccc(C#CC3=CCCCC3)cc12
[1]
  composite z-score: 1.14
[2]
  composite z-score: 0.593
[3]
  composite z-score: 0.662
[4]
  z-score: 0.622 (inactive)
[5]
  composite z-score: 0.703
[6]
  composite z-score: 1.13
[7]
  composite z-score: 0.859
[8]
  composite z-score: 0.696
[9]
  composite z-score: 0.909
[10]
  composite z-score: 1.31

## CC(=O)c1ccc(C(O)C2C=CC3C(=O)N(C)C(=O)C3N2NC(=O)OC(C)(C)C)cc1 (stereo not given)
[1]
  composite z-score: 1.44
[2]
  composite z-score: 0.86
[3]
  composite z-score: 0.948
[4]
  z-score: 1.66 (inactive)
[5]
  composite z-score: 1.17
[6]
  composite z-score: 0.944
[7]
  composite z-score: -0.499
[8]
  composite z-score: 0.425
[9]
  composite z-score: -0.698
[10]
  composite z-score: -0.149

## COCCOC(=O)N1C(=O)[C@@]2(c3cc(C#CC4=CCCCC4)ccc31)[C@H](C(=O)N1CCN(c3ncccn3)CC1)[C@H]1C(=O)O[C@H](c3ccccc3)[C@H](c3ccccc3)N1[C@@H]2c1ccccc1OCCO
[1]
  composite z-score: 0.419
[2]
  composite z-score: -0.082
[3]
  composite z-score: -0.296
[4]
  z-score: -0.544 (inactive)
[5]
  composite z-score: 1.3
[6]
  composite z-score: 1.28
[7]
  composite z-score: 0.396
[8]
  composite z-score: 1.19
[9]
  composite z-score: 0.402
[10]
  composite z-score: 0.451

## N#Cc1ccc(C(O)C2C=CC3C(=O)NC(=O)C3N2Nc2ccccn2)cc1 (stereo not given)
[1]
  composite z-score: 0.348
[2]
  composite z-score: -0.164
[3]
  composite z-score: 0.425
[4]
  z-score: -0.785 (inactive)
[5]
  composite z-score: 0.0221
[6]
  composite z-score: 0.137
[7]
  composite z-score: 0.362
[8]
  composite z-score: -0.193
[9]
  composite z-score: 0.0057
[10]
  composite z-score: 0.921

## C=CC[C@]1(C(=O)NCc2ccccc2)COC(c2ccc(OCCCO)cc2)=N1
[1]
  composite z-score: 1.49
[2]
  composite z-score: 1.43
[3]
  composite z-score: 1.6
[4]
  z-score: 0.589 (inactive)
[5]
  composite z-score: -0.215
[6]
  composite z-score: -0.9
[7]
  composite z-score: -1.47
[8]
  composite z-score: 0.101
[9]
  composite z-score: -0.301
[10]
  composite z-score: 0.792

## CN(C)CCCC[C@@H]1NC(=O)[C@H]2C[C@@H](C(=O)O)[C@@H](c3cccc(OCCO)c3)N2C1=O
[1]
  composite z-score: 1.67
[2]
  composite z-score: 0.696
[3]
  composite z-score: 0.555
[4]
  z-score: -0.348 (inactive)
[5]
  composite z-score: 0.702
[6]
  composite z-score: 1.14
[7]
  composite z-score: 0.258
[8]
  composite z-score: 0.666
[9]
  composite z-score: 0.969
[10]
  composite z-score: 0.658

## COc1ccc(CCNC(=O)[C@@]2(C)c3ccccc3C(=O)N(Cc3cc(C(F)(F)F)cc(C(F)(F)F)c3)[C@H]2c2ccc(CO)cc2)cc1
[1]
  composite z-score: 0.569
[2]
  composite z-score: 1.64
[3]
  composite z-score: 1.02
[4]
  z-score: -0.926 (inactive)
[5]
  composite z-score: 0.329
[6]
  composite z-score: 0.651
[7]
  composite z-score: 0.875
[8]
  composite z-score: 0.371
[9]
  composite z-score: 0.338
[10]
  composite z-score: -0.307

## C[C@H]1C2[C@H](Cc3ccccc3)NC(=O)[C@]23C(=O)NCC(=O)N2CCC[C@H]2C(=O)NC/C=C\C/C=C/C3[C@@H]2O[C@]12C (stereo not given in full)
[1]
  composite z-score: 1
[2]
  composite z-score: -0.22
[3]
  composite z-score: -0.6
[4]
  z-score: 0.0829 (inactive)
[5]
  composite z-score: 0.269
[6]
  composite z-score: -0.0567
[7]
  composite z-score: 0.136
[8]
  composite z-score: 0.201
[9]
  composite z-score: 0.376
[10]
  composite z-score: 1.43
